The structures appear in SMILES notation. The source made the active and inactive calls. Unless noted, no rule for the calls is given here.

Among the data in PubChem BioAssay are z-score and composite z-score values, retold here.

Test [1] can be described thus: compound effects on lung adenocarcinoma cell viability – A549, calcein-AM fluorescence, 48 h, basal, profiling panel (AID 1162). Also: test concentration not given here. To be noted: higher = more signal.
Test [2] can be described thus: compound effects on differentiated 3T3-L1 adipocyte viability – cell-based, 3T3-L1 adipocytes, calcein-AM fluorescence, 48 h, basal, profiling panel (AID 1163). Also: test concentration not given here. To be noted: 3T3-L1 adipocytes viability, higher = more signal.
Test [3] in a line: compound effects on hepatocellular carcinoma cell viability – HepG2, calcein-AM fluorescence, 48 h, basal, profiling panel (AID 1164). Also: test concentration not given here. The note with it: higher = more signal.
The nature of test [4]: compound effects on multiple myeloma cell viability – MM1S, calcein-AM fluorescence, 48 h, basal, profiling panel (AID 1165).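 Also: viability of MM1S multiple myeloma cells under basal unstimulated conditions; test concentration not given here.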 The note with it: higher = more signal.
Test [5] can be described thus: calcein-AM signal in unstimulated myeloma cells – cell-based, calcein-AM fluorescence, 48 h, PK04 Diversity Set, profiling panel (AID 1166).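 Also: cells grown under basal conditions without added stimulus; test concentration not given here.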 To be noted: RPMI8226 myeloma viability, higher = more signal.
A short description of test [6]: JC-1 mitochondrial signal, unstimulated HepG2 cells – cell-based, JC-1 fluorescence, 24 h, 100 nL compound, profiling panel (AID 1167). Also: test concentration not given here. To be noted: HepG2 mitochondrial potential, higher = more signal.
The nature of test [7]: JC-1 mitochondrial signal, unstimulated adipocytes – cell-based, JC-1 fluorescence, 3T3-L1 adipocytes, 24 h, 100 nL compound, profiling panel (AID 1168). Also: test concentration not given here. To be noted: JC-1 mitochondrial fluorescence, higher = more signal, called active from +8 up or from −8 down.
Test [8] in a line: JC-1 mitochondrial signal, unstimulated myeloma cells – cell-based, JC-1 fluorescence, RPMI8226, 24 h, 100 nL compound, profiling panel (AID 1169). Also: test concentration not given here. To be noted: JC-1 mitochondrial potential fluorescence, higher = more signal.
Test [9] can be described thus: JC-1 mitochondrial signal, unstimulated MM1S myeloma – cell-based, JC-1 fluorescence, 24 h, 100 nL compound, profiling panel (AID 1170). Also: test concentration not given here. The note with it: MM1S mitochondrial potential, higher = more signal.
A short description of test [10]: resazurin metabolic signal in A549 cells – cell-based, resazurin fluorescence, 24 h, PK04 Diversity Set, profiling panel (AID 1171). Also: test concentration not given here. To be noted: A549 viability, higher = more signal, called active from +8 up or from −8 down.
A short description of test [11]: resazurin metabolic signal in HepG2 cells – cell-based, resazurin fluorescence, 24 h, PK04 Diversity Set, profiling panel (AID 1172). Also: test concentration not given here. To be noted: HepG2 viability, higher = more signal. A general note: Alamar Blue is a resazurin reagent that responds to reducing activity.
Test [12] in a line: budding yeast growth changes without added modifier – OD600, strain BY4716, 24 h, basal condition, primary screen (AID 1173). To be noted: S. cerevisiae BY4716 growth, OD600, 24 h; higher = more signal, called active from +8 up or from −8 down.
Test [13] can be described thus: viability profiling in MM1S myeloma cells – cell-based, resazurin fluorescence, basal, 24 h, PK04 Diversity Set, profiling panel (AID 1174). Also: test concentration not given here. The note with it: higher = more signal, called active from +8 up or from −8 down.
For test [14], the target named is Dihydroorotate dehydrogenase (quinone), mitochondrial (Plasmodium falciparum (isolate 3D7)) (UniProt Q08210). In words: inhibition of P. falciparum DHODH – biochemical, C-terminal His tag, absorbance 600 nm, primary screen (AID 1175).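 Also: recombinant parasite enzyme with a five histidine tag at its C terminus; test concentration not given here.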 To be noted: PfDHODH enzyme, DCIP absorbance 600 nm; higher = more signal, called active from +8 up or from −8 down.
A short description of test [15]: inhibition of PAO1 biofilm formation – strain PAO1, LB-PBS medium, absorbance 600 nm, primary screen (AID 1176). Also: test concentration not given here. To be noted: P. aeruginosa PAO1 growth/biofilm, A600, 12 h; higher = more signal.
Test [16] can be described thus: growth modulation of vineyard yeast isolate – strain RM11-1a, OD600, basal, 24 h, primary screen (AID 1177).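 Also: cultures grown under basal conditions with no added stressor; test concentration not given here.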 The note with it: S. cerevisiae RM11-1a growth, OD600, 24 h; higher = more signal, called active from +8 up or from −8 down.
A short description of test [17]: growth of efflux-deficient E. coli DRC39 – strain DRC39, OD650, 24 h, E. coli filamentation inducers, primary screen (AID 1178).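 Also: growth measured as culture turbidity by optical density at 650 nm; test concentration not given here.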 To be noted: E. coli DRC39 acrAB, higher = more signal, called active from +8 up or from −8 down.
The nature of test [18]: growth of efflux-deficient E. coli DRC39 – strain DRC39, OD650, 48 h, E. coli filamentation inducers, primary screen (AID 1179).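 Also: screen aims at cell division blockers that make cells filament.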 To be noted: E. coli DRC39 delta-acrAB growth, higher = more signal, called active from +8 up or from −8 down.
A short description of test [19]: viability profiling in RPMI8226 myeloma cells – cell-based, resazurin fluorescence, basal, 24 h, PK04 Diversity Set, profiling panel (AID 1180).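 Also: RPMI8826 multiple myeloma cell line at 5000 cells per well; test concentration not given here.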 To be noted: higher = more signal.
In test [20] the target is E3 ubiquitin-protein ligase XIAP (Homo sapiens) (UniProt P98170). The test is described as follows: small molecules binding XIAP protein – biophysical, small-molecule microarray, fluorescence 635 nm, primary screen (AID 1181).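 Also: score merges 667 nm emission and signal to noise over triplicate slides.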 To be noted: higher = more signal.
Chain of E3 ubiquitin-protein ligase XIAP (Homo sapiens) (P98170 whole entry, looked up): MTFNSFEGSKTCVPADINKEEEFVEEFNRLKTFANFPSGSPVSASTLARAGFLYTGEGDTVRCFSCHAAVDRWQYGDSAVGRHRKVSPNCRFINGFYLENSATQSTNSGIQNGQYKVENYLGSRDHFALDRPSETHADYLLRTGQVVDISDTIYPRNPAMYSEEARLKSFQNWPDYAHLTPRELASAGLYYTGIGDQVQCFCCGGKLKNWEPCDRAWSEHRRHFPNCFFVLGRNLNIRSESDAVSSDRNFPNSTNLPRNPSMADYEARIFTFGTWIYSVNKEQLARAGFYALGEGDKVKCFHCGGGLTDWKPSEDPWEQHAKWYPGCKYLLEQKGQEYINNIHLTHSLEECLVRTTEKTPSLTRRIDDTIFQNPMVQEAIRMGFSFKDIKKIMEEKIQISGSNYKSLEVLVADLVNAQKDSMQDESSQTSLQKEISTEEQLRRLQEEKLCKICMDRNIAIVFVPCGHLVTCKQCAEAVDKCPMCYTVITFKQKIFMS

Chain of Dihydroorotate dehydrogenase (quinone), mitochondrial (Plasmodium falciparum (isolate 3D7)) (Q08210 whole entry, looked up): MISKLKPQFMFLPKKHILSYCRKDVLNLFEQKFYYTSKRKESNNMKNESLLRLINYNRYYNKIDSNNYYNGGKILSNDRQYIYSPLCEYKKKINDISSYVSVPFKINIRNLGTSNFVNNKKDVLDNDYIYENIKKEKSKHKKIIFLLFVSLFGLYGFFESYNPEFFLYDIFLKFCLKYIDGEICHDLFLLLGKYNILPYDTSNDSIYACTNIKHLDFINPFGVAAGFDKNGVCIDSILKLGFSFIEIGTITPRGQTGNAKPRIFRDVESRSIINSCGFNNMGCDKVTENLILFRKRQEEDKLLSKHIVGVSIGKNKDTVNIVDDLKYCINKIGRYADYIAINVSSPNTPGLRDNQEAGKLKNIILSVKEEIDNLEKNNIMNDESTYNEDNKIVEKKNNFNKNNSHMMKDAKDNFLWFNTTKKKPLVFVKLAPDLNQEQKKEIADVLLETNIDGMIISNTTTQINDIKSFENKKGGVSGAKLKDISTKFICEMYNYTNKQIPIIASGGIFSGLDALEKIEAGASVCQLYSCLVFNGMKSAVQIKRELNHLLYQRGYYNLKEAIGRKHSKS

For `O=C1C2C=CC(C(O)C=Cc3ccc([N+](=O)[O-])cc3)N(Nc3ccccc3)C2C(=O)N1c1ccccc1` (stereo not given), the z-score in [1] is 2.48; in test [2] it was -0.123; in [3], 1.28; in test [4], 0.0385; in test [5], -0.0477; in test [6], -0.0526. The z-score was -1.19 (inactive) in test [7]; -0.175 in test [8]; -0.951 in test [9]; -0.102 (inactive) in test [10]; -0.392 in [11]; -2.88 (inactive) in test [12]. The z-score was -1.44 (inactive) in test [13]; 1.1 (inactive) in [15]; -0.0358 (inactive) in [16]; -0.125 (inactive) in [17]; 0.242 (inactive) in test [18]; 0.185 in test [19]. In addition, the composite z-score is -0.162 (inactive) in [14] and -0.0103 in test [20].

For `O=C1[C@@H]2[C@@H](CC(COc3ccccc3)=C3[C@@H](CCc4ccccc4)OB(O)C[C@@H]32)C(=O)N1Cc1ccccc1`, the z-score in test [1] is -0.607; in test [2], -0.141; in [3], -0.752; in test [4], -3.22; in test [5], -4.09; in test [6], -0.851. In addition, the z-score in test [7] is 0.453 (inactive); in test [8] it was -1.07; in [9], 0.253; in test [10], -0.0787 (inactive); in test [11], -0.665; in [12] it was -1.23 (inactive). The z-score was -0.0801 (inactive) in test [13]; 0.306 (inactive) in test [15]; -0.0775 (inactive) in test [16]; -0.304 (inactive) in test [17]; -0.915 (inactive) in test [18]; -0.0577 in test [19]. Besides, the composite z-score in test [14] was -0.77 (inactive); in test [20], -0.16.

Regarding `CC(C)C[C@@H]1NC(=O)[C@H]2C[C@@H](C(=O)NCCCCCN)[C@@H](c3cccc(OCCO)c3)N2C1=O`, the z-score in [1] is 0.779; in test [2], 0.57; in test [3] it was 1.3; in test [4], 0.64; in test [5], -0.0687; in test [6] it was 1.07. Moreover, the z-score is 0.97 (inactive) in test [7]; -0.336 in test [8]; -0.16 in test [9]; 0.11 (inactive) in test [10]; -0.604 in [11]; -0.122 (inactive) in test [12]. Moreover, the z-score was -0.178 (inactive) in test [13]; -0.0491 (inactive) in [15]; -2.46 (inactive) in [16]; 1.06 (inactive) in [17]; 1.61 (inactive) in test [18]; 0.138 in test [19]. The composite z-score is -1.36 (inactive) in test [14] and -0.198 in [20].

Consider `O=C1O[C@H](c2ccccc2)[C@H](c2ccccc2)N2[C@H]1[C@@H](C(=O)Nc1nc3ccccc3s1)[C@]1(C(=O)Nc3ccc(C#CC4=CCCCC4)cc31)[C@H]2c1ccc(O)cc1`, for which the z-score in test [1] was 0.397; in test [2] it was -0.197; in test [3], 0.992; in test [4] it was -1.01; in test [5] it was -2.01; in test [6] it was -2.82. The z-score in test [7] was -0.216 (inactive); in test [8], -0.886; in test [9] it was -0.991; in [10], 0.229 (inactive); in [11], 0.98; in test [12] it was -1.03 (inactive). Also, the z-score was 0.306 (inactive) in [13]; 0.517 (inactive) in test [15]; -0.286 (inactive) in test [16]; 0.442 (inactive) in [17]; 0.382 (inactive) in test [18]; 0.422 in test [19]. For the same molecule, the composite z-score was 0.667 (inactive) in test [14] and -0.13 in test [20].
